Results on 40 compounds are retold here after PubChem BioAssay AID504534 (National Center for Advancing Translational Sciences (NCATS), 2011).

Records with an inconclusive call do not appear. Where a call stands in place of a potency, no number is given. Active and inactive are the calls of the source. Calls come from the whole dose curve; as a rule, active = well fitted curve in the direction sought with a large enough effect; inconclusive = small, poorly fitted or top-dose-only effect, or another doubt; inactive = no such curve, though single readings can be large or run the other way.
Potency is the fitted concentration of half-maximal effect.

This assay can be described thus: Secondary Assay for Inhibitors of Human Cdc-like kinase 4 (Clk4): HEK-293 Cell Viability Assay.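 Note: cytotoxic hits lower the ATP light signal so activity reflects loss of viability.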 To be noted: HEK-293 viability, ATP luminescence (CellTiter-Glo), 24/48 h; series mostly up to 46.1 µM. As for the experimental part:
NIH Molecular Libraries Probe Production Centers Network [MLPCN] NIH Chemical Genomics Center [NCGC] MLPCN Grant: 1R03MH084827-01 Assay Submitter (PI): Tom Misteli NCGC Assay Overview: Cytotoxicity of the active compounds in the Clk4 screens was assessed using the CellTiter-Glo Luminescent Cell Viability Assay kit (Promega, USA) in the HEK-293 (ATCC) cell line. CellTiter-Glo measures the intracellular ATP present in metabolically active cells using Ultra-Glo as the luciferase to detect ATP levels. In brief, the luciferase in the buffer catalyzes the oxidation of luciferin to oxyluciferin and light which is dependent on ATP. […] Wells treated with various concentrations of cycloheximide (Sigma) and DMSO, and wells with media alone were used as positive and negative controls, respectively. […] [1] http://www.promega.com/tbs/tb288/tb288.pdf
NCGC Assay Protocol Summary: HEK-293 cells were grown in a flask up to 80% confluence. Cells were trypsinized, washed, and resuspended in MEM Eagle + 10% FBS + 1% pen-strep media at a concentration of 120 cells/uL. Five uL/well of cell solution was dispensed into a 1536-well assay plates (Greiner, solid white medium-binding plates) with Aurora Discovery BioRAPTR Flying Reagent Dispenser (FRD; Beckton-Dickenson). Cells were pre-incubated at 37 degree Celsius, 5% CO2 for four hours. Compound and control solutions (23nL) were then transferred to the assay plate using the Kalypsys 1536-pin tool. Assay plates were re- incubated at 37 degree Celsius, 5% CO2. After 24 or 48 hours, five uL of CellTiter Glo detection reagent was added. Luminescence signal was read with Perkin Elmer ViewLux plate reader after 30 min room temperature incubation.
On the technique in general: Cellular ATP, detected with luciferase, serves as a proxy for viable cell number.
Take `CN(Cc1ccco1)c1ncnc2ccc(-c3ccoc3)cc12`: the Potency result was “inactive”.

Consider `O=C(O)c1ccc(-c2ccc3ncnc(N4CCOCC4)c3c2)o1`, for which the Potency entry is “inactive”. Then `c1csc(CNc2ncnc3ccc(-c4ccc5c(c4)OCO5)cc23)c1`, with “inactive”; and `CN(CC(=O)O)c1ncnc2ccc(-c3ccc4c(c3)OCO4)cc12`, with “inactive”; and `OCc1ccc(-c2ccc3ncnc(NCCc4cnc[nH]4)c3c2)o1`, with “inactive”.

As to `Cc1nc(CNc2ncnc3ccc(-c4ccoc4C)cc23)cs1`, the Potency result was “inactive”.

Turning to `c1csc(CNc2ncnc3ccc(-c4ccc5c(c4)OCO5)cc23)n1`, the Potency result is “inactive”. Next, `CCOC(=O)c1ccc(-c2ccc3ncnc(NCc4cccs4)c3c2)o1`: “inactive”. Next, `NCCNc1ncnc2ccc(-c3ccc4c(c3)OCO4)cc12`: “inactive”; `O=C(O)c1ccc(-c2ccc3ncnc(NCc4nccs4)c3c2)o1`: “inactive”. Then `c1cncc(CNc2ncnc3ccc(-c4ccco4)cc23)c1`, with “inactive”; and `c1nc(NCCc2cnc[nH]2)c2ccc(-c3ccc4c(c3)OCO4)cc2n1`, with “inactive”. Regarding `CN(Cc1ncc[nH]1)c1ncnc2ccc(-c3ccc4c(c3)OCO4)cc12`, the Potency entry was “inactive”.

With `COc1cccc(-c2ccc3ncnc(NCc4cccc(C)c4)c3c2)c1`, the Potency result is “inactive”. Next, `Cn1cncc1CNc1ncnc2ccc(-c3ccc4c(c3)OCO4)cc12`: “inactive”; `c1nc(OCc2cnc[nH]2)c2cc(-c3ccc4c(c3)OCO4)ccc2n1`: “inactive”. Then `CC(=O)c1ccc(-c2ccc3ncnc(NCc4ccc(C)o4)c3c2)o1`, with “inactive”.

Consider `Cc1cccc(CNc2ncnc3ccc(-c4cccnc4)cc23)c1`, for which the Potency result is “inactive”. Then `c1nc(NCc2ccc3c(c2)OCO3)c2cc(-c3ccc4c(c3)OCCO4)ccc2n1`, with “inactive”; and `c1coc(CNc2ncnc3ccc(-c4ccc5c(c4)OCO5)cc23)c1`, with “inactive”. Then `Cc1nc(C(C)N(C)c2ncnc3ccc(-c4ccc5c(c4)OCO5)cc23)cs1` (stereo not given), with “inactive”. Next, `CC(O)c1ccc(-c2ccc3ncnc(NCCc4cnc[nH]4)c3c2)o1` (stereo not given): “inactive”; `CN(CCc1ccco1)c1ncnc2ccc(-c3ccc4c(c3)OCO4)cc12`: “inactive”. `Cc1csc(CNc2ncnc3ccc(-c4ccco4)cc23)c1`: the Potency result is “inactive”. Then `Clc1cccc(-c2ccc3ncnc(NCc4cccs4)c3c2)c1`, with “inactive”. Then `c1csc(CCNc2ncnc3ccc(-c4ccc5c(c4)OCO5)cc23)c1`, with “inactive”; and `Cc1nc(CNc2ncnc3ccc(-c4ccc5c(c4)OCO5)cc23)cs1`, with “inactive”. In the case of `CCN(Cc1sccc1C)c1ncnc2ccc(-c3ccc4c(c3)OCO4)cc12`, the Potency entry was “inactive”. Next, `CCN(Cc1cccs1)c1ncnc2ccc(-c3ccc4c(c3)OCO4)cc12`: “inactive”. Next, `Cc1ccc(CNc2ncnc3cc(-c4ccc5c(c4)OCO5)ccc23)o1`: “inactive”.

For `Cc1ccc(CN(C)c2ncnc3ccc(-c4ccc(C(=O)O)o4)cc23)o1`, the Potency entry was “inactive”. Then `Fc1cccc(CNc2ncnc3ccc(-c4ccccc4Cl)cc23)c1`, with “inactive”; and `COc1cccc(Nc2ncc3nc(-c4cn(C)c5ccccc45)c(=O)n(CCC#N)c3n2)c1`, with 7.91 µM (active). Next, `Cc1csc(CNc2ncnc3ccc(-c4ccc(C(=O)O)o4)cc23)n1`: “inactive”; `CCOC(=O)c1ccoc1-c1ccc2ncnc(NCc3csc(C)n3)c2c1`: “inactive”. Next, `CC(C)(C)CNc1ncnc2ccc(-c3ccc4c(c3)OCO4)cc12`: “inactive”. With `Cc1cccc(CNc2ncnc3ccc(-c4ccccc4Cl)cc23)c1`, the Potency entry was “inactive”.

Regarding `CCn1cnc(CCN(C)c2ncnc3ccc(-c4ccc5c(c4)OCO5)cc23)c1`, the Potency result was “inactive”.

On to `Cc1occc1CNc1ncnc2ccc(-c3ccc4c(c3)OCO4)cc12`, for which the Potency result was “inactive”.

Consider `CCOC(=O)c1ccoc1-c1ccc2ncnc(NCCc3cnc[nH]3)c2c1`, for which the Potency entry is “inactive”.
